Screens (PubChem)
Compounds with a hit are over-represented: about 10% of the library has one in this group of screens.
FLuc inh-1: Photinus pyralis luciferase inhibition | P08659 | purified P. pyralis luciferase, luminescence, biochemical | 2.5% of 76,000 active | Potency, µM (highest dose often 115 µM), usual class: inhibitors | AID 1347043; note: % is set by controls: 0 for no effect and ±100 for the full control effect; nearly all actives have a fitted effect of over 65% in size
Target sequence (P08659 whole entry, looked up): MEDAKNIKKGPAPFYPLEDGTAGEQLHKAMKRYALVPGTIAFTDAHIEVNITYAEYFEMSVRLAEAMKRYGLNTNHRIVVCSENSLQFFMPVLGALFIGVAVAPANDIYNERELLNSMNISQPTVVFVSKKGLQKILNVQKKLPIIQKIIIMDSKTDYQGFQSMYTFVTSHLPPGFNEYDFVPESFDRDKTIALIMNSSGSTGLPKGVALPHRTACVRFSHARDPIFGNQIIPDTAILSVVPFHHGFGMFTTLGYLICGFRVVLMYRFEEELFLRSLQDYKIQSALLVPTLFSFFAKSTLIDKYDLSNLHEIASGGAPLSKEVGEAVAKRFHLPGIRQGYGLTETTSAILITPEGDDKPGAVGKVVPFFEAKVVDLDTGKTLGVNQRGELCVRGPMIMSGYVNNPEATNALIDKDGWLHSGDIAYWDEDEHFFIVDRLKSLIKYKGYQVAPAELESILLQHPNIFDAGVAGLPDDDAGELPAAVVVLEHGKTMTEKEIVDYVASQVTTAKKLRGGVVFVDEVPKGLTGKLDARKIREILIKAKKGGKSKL
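Luminescence read by CCD imager after adding enzyme (10nM final) to wells holding compound, titrated in qHTS. Substrates 10uM each D-luciferin and ATP; buffer 50mM Tris acetate pH 7.5, 10mM Mg acetate, Tween-20, BSA.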
NIH3T3 tox: NIH 3T3 cell cytotoxicity | NIH 3T3 viability, CellTiter-Glo ATP luminescence, 48-72 h | Potency, µM (top dose mostly 96.7 µM), without a hit: at the highest dose activity change, negative = cytotoxicity, actives largely listed as inhibitors | 4.3% of 94,000 active; note: % is set by controls: 0 for no effect and ±100 for the full control effect; nearly all actives have a fitted effect of over 55% in size
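Mouse fibroblast NIH 3T3 cells, 400 per well, received compound via pintool and were incubated for 48 or 72 hr prior to CellTiter-Glo ATP luminescence measurement.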
HEK293 tox: kills HEK 293 cells. HEK 293 viability, ATP luminescence (CellTiter-Glo), 48-72 h. Potency, µM (top dose mostly 115 µM), inactives show at the top dose activity change, negative = cytotoxicity, hits mostly inhibitors. 6.6% of 94,000 active. AID 1345083; note: % is set by controls: 0 for no effect and ±100 for the full control effect; nearly all actives have a fitted effect of over 60% in size
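Read-out: CellTiter-Glo ATP luminescence. Cells: HEK 293, 250 cells/well. Exposure: 48 or 72 hr, 37 degree Celsius.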
GPT2 inhibitor: blocks human glutamate pyruvate transaminase 2; Q8TD30; Recombinant GPT2, coupled pyruvate oxidase/HRP Amplex Red fluorescence; Potency, µM (series often up to 57.7 µM), inactives show top-dose activity change, negative = inhibition, actives largely listed as inhibitors; 0.25% of 100,000 active; AID 1671188; note: % is set by controls: 0 for no effect and ±100 for the full control effect; nearly all actives have a fitted effect of over 60% in size
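GPT2 10ng/uL, a-KG 250uM, L-Ala 2mM, HEPES pH7.5 + 0.0001% Tween; 30 min RT. Then Amplex mix (PO/HRP/ThPP), 30 min RT dark, fluorescence. AOA 50uM used as positive control.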
hNpr1 antagonist: blocks ANP-stimulated signaling of human Npr1 receptor; P16066; HEK293 hNpr1 GloSensor cGMP, ANP-stimulated luminescence; Potency, µM (series often up to 46.3 µM), without a hit: top-dose activity change, negative = inhibition, usual class: inhibitors; 1.6% of 76,000 active; AID 1347048; calls by dose curve; note: % is set by controls: 0 for no effect and ±100 for the full control effect; nearly all actives have a fitted effect of over 60% in size
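Compound pre-incubated 30 min at room temperature on GloSensor-loaded HEK293 cells stably carrying hNpr1 and the pGS-40F cGMP biosensor. Stimulation uses hNppA at 0.1 nM final; luminescence is taken at baseline and 20 min post-agonist.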
FLuc SDR no ATP: firefly luciferase binding stabilization, ATP absent | AID 1963318 | Potency, µM (doses to about 32.7 µM), for inactives: at the highest dose activation (signal gain), most hits filed as activators | 7.8% of 1,300 active | shares compounds with FLuc inh-1 | Purified FLuc-C-HiBiT, Nano-Glo HiBiT luminescence, no ATP; note: nearly all actives have a fitted effect of over 55% in size
FLuc SDR ATP: stabilizes firefly luciferase with ATP present | shares compounds with FLuc inh-1 | purified FLuc-C-HiBiT + ATP, HiBiT complementation luminescence | Potency, µM (top dose mostly 32.7 µM), inactives show at the top dose activation (gain of signal), most hits filed as activators | 8.7% of 1,300 active | AID 1963319;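 note: signal reports ligand binding via conformational change of the enzyme rather than luciferase catalysis; % of control where 0% means no effect; nearly all actives have a fitted effect of over 55% in size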
FLuc inh-2: firefly luciferase enzyme inhibition. shares compounds with FLuc inh-1. purified FLuc-C-HiBiT enzyme, luciferin luminescence. Potency, µM (titrated, usually from 32.7 µM), for inactives: at the top dose activity change, negative = inhibition, most hits filed as inhibitors. 42% of 1,300 active. AID 1963320; note: % is set by controls: 0 for no effect and ±100 for the full control effect; nearly all actives have a fitted effect of over 70% in size
* = called active by the depositor; i = inactive; ? = inconclusive; . = no result shown; [ ] = dose if it differs, or a comment. Unless noted, calls come from the whole dose curve; as a rule, active = well fitted curve in the direction sought with a large enough effect; inconclusive = small, poorly fitted or top-dose-only effect, or another doubt; inactive = no such curve, though single readings can be large; an effect the other way counts as inactive or inconclusive. Potency is the fitted concentration of half-maximal effect.

SMILES | FLuc inh-1 | NIH3T3 tox | HEK293 tox | GPT2 inhibitor | hNpr1 antagonist | FLuc SDR no ATP | FLuc SDR ATP | FLuc inh-2
O=C1NCCN2CC3(CCN(C(=O)CCc4ccccc4)CC3)CC12 (stereo not drawn) | . | -13% | 5% | 2% | . | . | . | .
O=S(=O)(c1cccc(C(F)(F)F)c1)n1c(/C=C/c2ccccc2)nc2ccccc21 | . | . | . | . | . | 1.6µM* | ? | 0.56µM*
Cn1ccnc1-c1ccc(N2CCCC(CO)(Cc3cccc(Cl)c3)C2)nn1 (stereo not drawn) | i | ? | ? | -6% | ? | . | . | .
COc1ccccc1-c1cccc(CN2CCCC(C(=O)NCc3cccs3)C2)c1 (stereo not drawn) | . | ? | ? | -7% | . | . | . | .
COc1cccc(-c2cc(C(=O)NCc3nc(-c4ccccc4)n[nH]3)[nH]n2)c1 | 14µM* | ? | ? | -2% | 2% | 19% | 11% | ?
O=C(c1ccc(F)cc1)N1CCC(C(=O)N2CCC(N3Cc4cccn4C3=O)CC2)CC1 | . | ? | -29% | 3% | . | . | . | .
O=C1NC2(CCN(C(=O)c3ccc(Cl)cc3)CC2)COc2ccccc21 | . | -5% | -8% | -2% | . | . | . | .
Cc1ccc(NC(=O)N2CCc3c(C(=O)NCc4ccco4)cccc32)cc1 | 0.089µM* | ? | ? | i | 1.1µM* | 9.9µM* | 0.078µM* | 0.05µM*
O=C(NCc1ccccc1)c1cn(C2CN(C(=O)Cc3ccccc3)C2)nn1 | . | -6% | -7% | i | . | . | . | .
O=C(c1nc2cccnc2n(Cc2ccccc2)c1=O)N1CCN(C(=O)C2CCCC2)CC1 | . | -21% | -12% | i | . | . | . | .
COC(=O)C1=C(C)N=C2SC=C(CC(=O)NCC3CC3)N2C1c1ccccc1OC (stereo not drawn) | i | -9% | ? | -3% | -17% | . | . | .
Cc1ccc(Nc2ccnc(N3CCC(C(=O)N4CCCC4)CC3)n2)cc1 | . | ? | ? | i | . | . | . | .
CCN(Cc1cnn(CC)c1)C(=O)CN1C(=O)C2(CCCCC2)C1c1ccccc1 (stereo not drawn) | . | ? | ? | i | . | . | . | .
CCOc1ccc(C(=O)Nc2cc(-c3nc4cc(OC)ccc4o3)ccc2C)cc1[N+](=O)[O-] | . | . | . | . | . | 27% | 18% | ?
Cc1c(-c2ccccc2)[nH]c2c(CNC(=O)C3=NN(C)C(=O)CC3)cc(Cl)cc12 | 4µM* | 45µM* | 45µM* | 0% | -29% | 12% | 9% | ?
O=C(NCCc1ccccc1)c1nc2cccnc2n(C2CC2)c1=O | . | -27% | 4% | 0% | . | . | . | .
O=C(O)c1ccc(-c2noc(-c3ccc(Cl)cc3)n2)cc1 | . | . | . | . | . | ? | 1.4µM* | 0.79µM*
COc1cccc(C(=O)NCCn2ccn3nc(-c4ccc(C)cc4C)cc3c2=O)c1OC | 5.6µM* | ? | ? | i | -5% | 31% | 19% | 9.9µM*
O=C(c1cccc(Cl)c1)N1CCN(C(=O)c2nc3cccnc3n(Cc3ccccc3)c2=O)CC1 | . | ? | ? | i | . | . | . | .
Cc1cccc(-c2nnc(SCCC(=O)O)o2)c1 | . | . | . | . | . | 17% | ? | 5µM*
OC(c1nc(Nc2ccc(Oc3ccccc3)cc2)n[nH]1)C1CC1 (stereo not drawn) | 14µM* | ? | ? | -10%[88.5 µM] | -22%[70.6 µM] | 17%[49.3 µM] | 11%[49.3 µM] | ?
COc1cccc(Nc2ccc(CN3CCC(C)(NC(C)=O)C3)cc2)c1 (stereo not drawn) | 4µM* | 89µM* | ? | -18%[88.5 µM] | ? | 10%[49.3 µM] | 14%[49.3 µM] | ?
O=C(C1CCCC1)N1CCN(CCn2nc3n(c2=O)CCCC3)CC1 | . | -13% | -2% | . | . | . | . | .
COCCNc1c(-c2noc(C)c2C(=O)Nc2ccc(OC)cc2)cnn1C | i | ? | ? | i | 2%[70.6 µM] | . | . | .
COc1cccc(C(=O)NCCn2ccn3nc(-c4ccc(C)c(C)c4)cc3c2=O)c1OC | 5.6µM* | -23% | ? | i | -12% | 23% | 17% | 7.9µM*
SMILES | FLuc inh-1 | NIH3T3 tox | HEK293 tox | GPT2 inhibitor | hNpr1 antagonist | FLuc SDR no ATP | FLuc SDR ATP | FLuc inh-2
CC(C)Cn1c(=O)c(C(=O)N2CCN(C(=O)C3CCCC3)CC2)nc2cccnc21 | . | -5% | i | i | . | . | . | .
CC(=O)N[C@@H]1C=C[C@@H](c2c(C)nn(-c3ccc(C(F)(F)F)cc3)c2C)C1 | 14µM* | 89µM* | 79µM* | -27%[88.5 µM] | ? | 16%[49.3 µM] | ? | ?
Cc1ccc(NC(=O)c2oc3ccc4c(c3c2C)C(=O)CC(C)(C)O4)c(C)c1 | . | . | . | . | . | 20% | ? | ?
O=C(NCCc1ccc(Cl)cc1)c1cc(-c2cc(Cl)cc(Cl)c2)c2cccn2n1 | . | -25% | -20% | 1% | . | . | . | .
CCCCNC(=O)c1cccc2c1CCN2C(=O)Nc1ccccc1 | 3.5µM* | -25% | ? | i | ? | 24% | 2µM* | 1.6µM*
CCc1ccc([S+](=O)([O-])c2nnn3c2nc(N2CCC(F)CC2)c2ccccc23)cc1 | . | -31% | -31% | -9% | . | . | . | .
CCOCC1(C)COc2ccc(C(=O)Nc3ccccc3)cc2N1 (stereo not drawn) | 10µM* | ? | ? | -14%[88.5 µM] | -4%[70.6 µM] | 22%[49.3 µM] | 13%[49.3 µM] | ?
CCOCCNC(=O)c1nc2cccnc2n(C2CC2)c1=O | . | -8%[138 µM] | i | i | . | . | . | .
CNC(=O)c1c[nH]c2cccnc12 | . | -44%[174 µM] | -40%[230 µM] | i | . | . | . | .
Cc1cc(-c2nc3cc(F)ccc3s2)ccc1NC(=O)[C@@H](N)CCCCN | . | . | . | -21% | . | 30% | ? | 2.5µM*
CCC1Oc2ccc(NC(=O)COC)cc2CN(Cc2ccc(Cl)cc2)C1=O (stereo not drawn) | i | ? | ? | 4% | -16% | . | . | .
O=C1Cc2c(-c3cccc4ccccc34)n[nH]c2CN1CCOc1ccccc1 | 10µM* | 45µM* | 45µM* | -17%[88.5 µM] | ? | 7%[49.3 µM] | 10%[49.3 µM] | ?
CCN1c2cc(C(=O)Nc3ccc4c(c3)OCCO4)ccc2C(=O)N2CCCC21 (stereo not drawn) | 5µM* | ? | ? | i | -8% | 27% | 16% | ?
COc1ccc(CNC(=O)Nc2cccc(-c3ccc(N4CCCCC4)nn3)c2)cc1 | 0.25µM* | ? | ? | i | 8.9µM* | 2µM* | ? | 0.5µM*
O=C(Nc1ccccc1F)c1ccc(-c2ccccc2)s1 | . | . | . | . | . | 21% | ? | ?
